Consider 105 sequences from PubChem BioAssay AID1347423 (Functional Genomics Laboratory (NCATS/FGL), 2020).

Hit rate of the full screen: of about 52,000 sequences, about 210 (0.4%) were called active. Many of the other results were omitted from the sample, so actives are more common in it than they were. Values without a mark were called inactive.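 The calls were made as follows: active = gene whose silencing raises cell survival under the drug, median off-target-corrected z-score across its silencing RNAs 2 or more; inactive = the rest.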

The assay in a line: Resistance to Poly (ADP-Ribose) Polymerase inhibitor: Gene Identification via Genome-wide siRNA Screen. Conditions: mouse BRCA2 R2336H ES cells, olaparib, CellTiter-Glo viability; stronger effect = higher value. The source says:
The role of Poly (ADP-Ribose) Polymerase (PARP) proteins in DNA repair has been elegantly utilized for the synthetic lethality-based treatment of BRCA-deficient tumors by PARP inhibitors. PARP inhibitors are now being used for treatment of BRCA-deficient breast and ovarian cancers. […] While several mechanisms of drug resistance have been identified, majority of these tumors develop drug resistance due to unknown causes. To identified novel regulators of chemo-resistance in BRCA2-mutated cells, we performed a genome wide siRNA library screen. We have found ES cells expressing a hypomorphic allele of BRCA2 to be hypersensitive to PAPP inhibitors (such as olaparib). We used ES cells expressing a mutant allele of BRCA2 that has a single amino acid substitution at position 2336 (arginine to histidine, R2336H). The screen was conducted using an Ambion (Thermo) Silencer Mouse Genome siRNA collection. The library targets 17,575 mouse genes with 3 siRNAs per gene. TET2 (E130014J05Rik) was identified as a top candidate.
Transfections were performed in 384 well plates (Corning 3707). Plates were coated with 0.1% gelatin in H2O overnight at ambient temperature. Gelatin solution was aspirated (BioTek EL406) and siRNAs were printed using a Bravo VPrep liquid handler integrated within a BioCel automation platform (Agilent). Cell viability was measured using CellTiter Glo (Promega). For transfections, […] of serum free media containing Lipofectamine RNAiMax […] was added to wells containing siRNA (0.8pmol). Lipid and siRNA were allowed to complex for 45 min at ambient temperature before addition of 1000 cells in DMEM, 30% FBS to yield final transfection mixtures containing 20 nM siRNA in DMEM, 15% FBS. PARPi (olaparib, AZD2281) was added 48 h post-transfection (500 nM) and viability (CellTiter Glo, Promega) was assayed 72 h later on a PerkinElmer Envision 2104 Multilabel plate reader. Ambion Silencer Select Negative Control #2 was incorporated on all screening plates (16 wells) and the median negative control value on each plate was used for normalization. An siRNA targeting Trp53 was used as a positive control. This control yielded a median protective effect of ~1.9 fold versus negative control throughout the screen. The median absolute deviation (MAD) based z-score was calculated for each siRNA. Genes were then ranked by taking the median value for all siRNAs tested against a given gene. Scores were also adjusted for seed-based off-target effects to help deprioritize likely false positives.
(In general: In ATP-based viability assays light output follows the ATP content of the culture.)
Regarding GGGUUAUGUCUGUGGAGCUTT against Bcl2l2, the z-score was 1.54 (active). In the case of GCAUUCAGAAUGAGCUGACTT against Nfasc, the z-score is -0.0641. As for “CCAAGUAUUUCACAAACCGTT against Slc29a1”, the z-score was 1.5. As for GGUAUACACAUGAAAACCATT against 3110023B02Rik, the z-score is 2.35.

“CCGGCAACAUGCGUGAAUUTT against Trpv4”: the z-score is -0.769. As to GGUUAUGAGGCUUAAUAAATT against 2810423G08Rik, the z-score is 1.54. With GGCAAAGUGAUAUUUUCAATT against Slc6a12, the z-score was 1.85 (active). In the case of GGAGAAGAAGCAGAGAGAATT against C530028I08Rik, the z-score was -0.263.

Consider GGACCAGGUAUUCAUGAUCTT against Sema3c, for which the z-score was 1.79. The value for “GGAGUGUUUGAGAAAUACCTT against BC027342” was -0.283; that for CCCAGAACUAUUCAACACUTT against Sema4g was 1.4; that for GGAUCGCUCAUGGAUAUUUTT against Fus was -0.22 (active). Next, “GGAGUAAUCAUGCUGGAGCTT against 9930104L06Rik”: 0.406; GGUACUGGAGAAAGUCAAGTT against Pik4cb: 0.097. Take GGACUGAGGAAGAAUUUAATT against Grp58: the z-score is -0.954.

Consider GGGUUUCUGUUAAUCCACATT against Hist1h3g, for which the z-score was -1.25.

GGAGCUCAACAAGUUGCUUTT against Hist1h2aa: the z-score is -0.0931. As to GGCCUAUCUUCCCAGGAAATT against Mapk1, the z-score was 1.76 (active). With GCUCUCACACCCUUAUGUATT against Sdfr1, the z-score is -1.45. As to GGAUUCGGAAUACUACGAUTT against Abo, the z-score is 1.79. As for GGUCUACGAGUUUAUUGCUTT against Phc1, the z-score is 0.722. In the case of GGCACCUAACGACUUCAACTT against Pygm, the z-score was 0.366. As for “CCAGAUUGGUGAUGGUAGUTT against LOC432637”, the z-score is 0.502. Next, GGCCCAUUGAUCUGUGAUATT against Klk8: -0.338. The value for GGGUCCAUUGUCAAUGUCUTT against Cbr2 was -0.721; that for GGGUGCUUAAUAAACAUAATT against Slc22a8 was 1.12; that for GGACAAACAUUGGAUUGAUTT against 0610009C03Rik was 0.453. Next, GGCCUCCCUACUUGAAGACTT against Crip3: 1.71 (active). On to GGUGUUCCUGUCUUUCAUGTT against Chordc1, for which the z-score was -1.35. Take CCUAUCUUUACCACAUAGATT against 9030624J02Rik: the z-score was -0.939. For the sequence GGUGUCUGAAUUUGUGGCUTT against Abtb1, the z-score is 1.65. Regarding “GCCCAUUAUUUUCGGACUGTT against Olfr845”, the z-score is -2.22. With GGAUUCCCUAUCCCAUACCTT against Araf1, the z-score is 4.36 (active). Regarding “GGAAAGAAAAAAGAUGGUCTT against Riok1”, the z-score is -1.05. As for CCCUGUACACACCUAAAAATT against D10Ertd438e, the z-score was 1.39. Regarding CCCUACCUUGAACGAGUACTT against Apoa1, the z-score was 0.773 (active).

On to CCAUGACAUUUCCUAAGUUTT against B130022O04Rik, for which the z-score was -2.2. Turning to “GGAAAGUGUCACCAAGUUCTT against B230359F08Rik”, the z-score is -0.0496.

For CGAACAGUCUGUAUGGCGATT against Jak1, the z-score was 3.46 (active).

Regarding “GGUGCAGUUUAAGAGAGAATT against C630016B22Rik”, the z-score is 0.153. Next, “GCAGGUUAAGUAGCUGACATT against Dnclic2”: -1.28; GGUCUCCCUUCAGUAUGAGTT against Ela3b: 2.47 (active). With GCUAUUAUUGCAAUGUCAGTT against Trim38, the z-score is -0.00296.

Consider GGCAGAGAAAAGGACCUUUTT against 2400002F11Rik, for which the z-score was -1.69. In the case of “GCAUUUUGACCCAAGUGUUTT against Foxq1”, the z-score was 0.0651.

In the case of GGCACAGGGACCAUUGUUGTT against Hsd17b1, the z-score was 2.34 (active). In the case of GGCAUUUUUCUUCUCCAAATT against Clns1a, the z-score was -0.934. On to GGAACUGCUUACGAAAUACTT against Lama4, for which the z-score was -0.374. Take CCUUCAAUUUCAGUUCAGATT against Olfr1388: the z-score is 0.422.

On to GCGAUUAAUGGCAUAGUUUTT against Sara1, for which the z-score was -1.04. GGCAUCUGUUAUUGAAGUGTT against Vit: the z-score was 0.771. Next, “GCCAUAUACAGGUUCAAAGTT against Msh6”: 0.613; GCUGUUGGUUUCUACUCACTT against Adam21: 1.43 (active); “GGACUGUCAGUACUGUCAATT against E030025L21Rik”: -0.201. Next, “GGAAGAGGUUGAGAUCCAATT against Pogk”: 0.561. For CCCACUAAGAAACAAUCUATT against Gp1ba, the z-score is 0.484. As to GUGAUGACUGAGCUUCUAATT against Olfr1446, the z-score is -1.51.

With CCAACUUCAAAACUAUCGUTT against Trp53bp1, the z-score was 1.96 (active). Next, GGGAGAGGCACAAAGCAUATT against Ubxd3: 1.27; GCUACUAUUGUGUUCUGAATT against Drd1a: -0.386. On to CCAAAUUCAUUCUAGCUCGTT against Copeb, for which the z-score was 0.474.

For the sequence GGGAAAUGGCUCAUACUGGTT against 2210010C04Rik, the z-score is -0.608. Take GGAACAUAGUAGCAUGCCATT against Leprel2: the z-score was -0.442.

Take CGACAUGUAAAACUAUUGUTT against BC034097: the z-score is 0.0442 (active).

Take GGUUCACCUGUCAAGUGGATT against Hfe: the z-score is 0.781. As for GGGCAGAGUGAUGUUGUCATT against Gsdmdc1, the z-score is -1.93. As to “GGUUAAUGGGAAACUCUGCTT against Pias3”, the z-score is 2.89 (active). With GGGCAUAGAGUCUCAAACUTT against Ptger1, the z-score was 0.492. The value for GGUUAAAGAAGCCAUGAAATT against Olfr480 was 1.26.

With GGACAAAGAAGACUCCCGATT against Dpf2, the z-score is 0.386. For “GCAUUCAUGAAAGUGUUAGTT against Olfr164”, the z-score was 1.23.

As for CCUAGUUGAAAAUUGGGAATT against 0610025O11Rik, the z-score was -0.794. Consider GCUAGUGGUAAGUCAACCATT against D6Ertd349e, for which the z-score was -0.584. For the sequence GGUGAAAUAGCUAAAUCAUTT against Usp15, the z-score was -0.572 (active). In the case of “GGGACUUUCAUAAUGCCAGTT against Snip1”, the z-score was 0.733. GGGAGAAGAAAUGGUUUAATT against B230315M08Rik: the z-score is 1.54 (active).

As to CCAAGUUCACAAUUGUUCUTT against Gm457, the z-score is -0.19. Turning to GGUUAUUAAGAGCACUUUCTT against Catsper3, the z-score was -0.553. Next, GGUCACUGUUUCCCUAGACTT against Prss33: -0.494 (active).

Take CGAGGUGACCUACAAGAUUTT against AI481750: the z-score is 0.982. Regarding GUCUCUCUUUUAACAUGCUTT against Ceacam13, the z-score was 2.49. GCCUACAGAGUCUUAGUUATT against 2400003B06Rik: the z-score was 0.0277.

Take GGAAUUUUAGCGGAUGAUATT against Smarca3: the z-score is 1.54 (active). Take CCAAGGGAAGAUUCAAAUUTT against D930031B21Rik: the z-score was -1.19. For CCUAUGAAGCUCCAUUAUGTT against Madcam1, the z-score was 0.762. Turning to GGGUAGCUGGCGAAUCAAATT against Ptpro, the z-score was 1.43.

In the case of GGAAAUUUUGGAGAUGAUATT against 5730444A13Rik, the z-score was -0.496.

For CCUUAUUUUACGGAACUGCTT against Olfr1018, the z-score is 0.819. As for GGGACCAAGCAGGUAAAAATT against Kif3a, the z-score was 4.17 (active). In the case of GGUCCCAUUCAGUGUGUGUTT against Cdk10, the z-score was -0.19. As to GCCACCUUGUUUCUCGAACTT against 1810008A18Rik, the z-score is 0.925.

Regarding GGACUUUUGGAUAACUUAGTT against 1200008A14Rik, the z-score was -0.788. For “GCUUUACUUCUUCCUCAUUTT against Olfr924”, the z-score was -0.698. As to CCCAUGUUCGAUGGGAAAGTT against Adprt1, the z-score was 0.293 (active). As for CCCUAAUAGAACUAAUGAATT against Kpnb1, the z-score is -3.47.

“GCUUAGACUCACCAAAGGCTT against Gpr26”: the z-score was 1.11. As to GGUUAGGUUGAUGAAUAAGTT against Eif4ebp2, the z-score was -0.495. In the case of GCUGAUUUCCAAAGAUAAUTT against Glycam1, the z-score was 0.301. For the sequence GGCUCCACCAAAGCCUGUUTT against 2310066N05Rik, the z-score is -2.31. Next, CCAUGCAUCUAAGUCUCGATT against Trpm3: 1.35; “GAUUACAGACAGUGGAAAATT against Ndufb3”: 0.951; GGUGAUCAAUCCUCUAAUATT against Cri2: 3.03.

As for “GGAAACAACGGAUCCAAAATT against Plcb3”, the z-score is 2.47 (active). For GCAUUCAAGCAACCACGAATT against Ptdss1, the z-score is -0.153. Regarding GCUUUUGAUAUUCCACGUUTT against Pole2, the z-score was -0.0546.
